Where “and” joins values, the source holds several entries; their conditions need not be identical. Equal entries are not always repeated. For part of these data: Results with a measured potency or affinity are listed apart. Calls of active or inactive are those of the source.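 Rule for the calls, unless noted: active = compound raising the membrane signal above positive-control mean plus 3 SD in both repeats, and a primary screen hit; inactive = the rest.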
Key:
[1] = tested on: TRPC4 beta (transient receptor potential cation channel C4), mouse; experiment: activators of mouse TRPC4 channel, confirmation, cell-based, Fluo4 calcium, HEK293 TRPC4beta/mu-opioid, duplicates, 10 µM (AID 2426;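 active = fluorescence ratio normalized to control raised more than 50% in primary screen plus both repeat runs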;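 for activation: percent rise of integrated ratio over buffer wells lacking compound which define 0%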); conditions: Fluo4 calcium fluorescence, at 10 µM; hits give high values
[2] = tested on: transient receptor potential cation channel C4 beta (TRPC4), mouse; experiment: activators of mouse TRPC4 channel, confirmation, cell-based, second round, Fluo4, HEK293 TRPC4beta/mu-opioid, 1 µM (AID 2461;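 active = primary screen active and over 50% activation in each of two duplicate runs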;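 for activation: 0% = wells without test compound as baseline of integrated fluorescence ratio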); conditions: Fluo4 calcium fluorescence, at 1 µM; hits give high values
[3] = tested on: TRPC4 (transient receptor potential cation channel C4 beta), mouse; experiment: positive allosteric modulators of mouse TRPC4, confirmation, cell-based, second round, Fluo-4, HEK293 TRPC4beta/mu-opioid, 1 µM (AID 2554;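 active = primary screen hit whose fluorescence ratio, in both repeats, exceeds the weak agonist control mean by 3 SD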); conditions: DAMGO EC20, Fluo-4 calcium flux, at 1 µM; hits give high values
[4] = tested on: TRPC4 beta (transient receptor potential cation channel C4), mouse; experiment: positive allosteric modulators of mouse TRPC4, confirmation, cell-based, Fluo-4, HEK293 TRPC4beta/mu-opioid (AID 2555;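 active = primary screen hit whose calcium fluorescence ratio, in both repeats, exceeds the weak agonist control mean by 3 SD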); conditions: DAMGO EC20, Fluo-4 calcium flux, at 10 µM; hits give high values
[5] = target: Short transient receptor potential channel 4 (Mus musculus) (UniProt Q9QUQ5); experiment: inhibitors of mouse TRPC4 channel, confirmation, cell-based, Fluo4, HEK293 TRPC4beta/mu-opioid (AID 2636;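 active = calcium signal cut by more than 3 SD below the full-agonist control yet still positive, in both repeats and the earlier primary screen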); conditions: DAMGO, Fluo4 calcium flux, at 10 µM; hits give high values
Chain of Short transient receptor potential channel 4 (Mus musculus) (Q9QUQ5 whole entry, looked up): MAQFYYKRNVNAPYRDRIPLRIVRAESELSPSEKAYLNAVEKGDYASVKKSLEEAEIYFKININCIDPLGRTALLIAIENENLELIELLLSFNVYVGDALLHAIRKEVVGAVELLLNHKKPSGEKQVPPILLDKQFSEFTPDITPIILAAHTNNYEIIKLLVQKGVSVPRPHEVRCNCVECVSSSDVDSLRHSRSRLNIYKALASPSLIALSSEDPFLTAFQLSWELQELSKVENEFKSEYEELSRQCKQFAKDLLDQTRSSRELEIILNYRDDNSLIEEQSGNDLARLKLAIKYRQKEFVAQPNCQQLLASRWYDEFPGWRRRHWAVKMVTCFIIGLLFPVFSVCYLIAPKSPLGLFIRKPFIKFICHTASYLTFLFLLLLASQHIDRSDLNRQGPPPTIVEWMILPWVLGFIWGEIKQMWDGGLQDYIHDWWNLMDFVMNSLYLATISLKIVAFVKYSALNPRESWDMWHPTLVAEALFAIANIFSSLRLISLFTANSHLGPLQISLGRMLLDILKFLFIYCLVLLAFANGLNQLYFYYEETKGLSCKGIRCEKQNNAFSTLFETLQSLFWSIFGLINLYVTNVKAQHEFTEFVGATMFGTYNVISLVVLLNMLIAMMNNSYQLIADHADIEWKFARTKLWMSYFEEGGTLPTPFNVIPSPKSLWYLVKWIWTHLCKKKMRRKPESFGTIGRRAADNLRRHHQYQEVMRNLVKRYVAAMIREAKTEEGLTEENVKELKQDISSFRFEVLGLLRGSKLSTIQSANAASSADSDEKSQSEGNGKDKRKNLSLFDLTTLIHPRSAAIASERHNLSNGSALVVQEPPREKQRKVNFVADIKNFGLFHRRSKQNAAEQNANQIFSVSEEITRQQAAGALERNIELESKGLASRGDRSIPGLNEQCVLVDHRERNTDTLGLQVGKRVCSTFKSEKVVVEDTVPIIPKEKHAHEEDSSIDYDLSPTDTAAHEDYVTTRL

[6] = target: Short transient receptor potential channel 4 (Mus musculus) (UniProt Q9QUQ5); experiment: inhibitors of mouse TRPC4 channel, confirmation, cell-based, second round, Fluo4, HEK293 TRPC4beta/mu-opioid, 1 µM (AID 2637;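 active = calcium signal ratio cut to more than 3 SD under the fully stimulated control mean yet still positive, in both repeats and the primary screen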); conditions: Fluo4 calcium flux, DAMGO, at 1 µM; hits give high values
[7] = target: Short transient receptor potential channel 4 (Mus musculus) (UniProt Q9QUQ5); experiment: TRPC4 positive allosteric modulators, dose response, cell-based, HEK293 TRPC4/mu-opioid, Fluo-4 calcium, EC20 DAMGO (AID 434941;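 active = earlier screen potentiator hit that boosts the TRPC4 ion channel at some dose, with a dose response; inactive = no potentiation, no dose response, or not a prior hit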;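 note: calcium entry triggered by an EC20 dose of DAMGO at the co-expressed mu-opioid receptor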)
[8] = target: Short transient receptor potential channel 4 (Mus musculus) (UniProt Q9QUQ5); experiment: mouse TRPC4 channel inhibitors, dose response, cell-based, HEK293 TRPC4/mu-opioid, Fluo-4 calcium (AID 434942;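 active = primary screen inhibitor hit that blocks the TRPC4 channel at some tested dose, yielding a dose curve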)
[9] = target: Short transient receptor potential channel 6 (Mus musculus) (UniProt Q61143); experiment: inhibition of mouse TRPC6 channel, confirmation, selectivity assay for TRPC4 inhibitor project, cell-based, HEK293, membrane potential dye, duplicate (AID 434948;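 active = active in primary screen and both duplicates, each dropping signal beyond three positive-control SD with fluorescence still positive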); conditions: HEK293 TRPC6, membrane potential dye fluorescence, at 10 µM, stimulated with maximal-effect acetylcholine; hits give high values
Chain of Short transient receptor potential channel 6 (Mus musculus) (Q61143 whole entry, looked up): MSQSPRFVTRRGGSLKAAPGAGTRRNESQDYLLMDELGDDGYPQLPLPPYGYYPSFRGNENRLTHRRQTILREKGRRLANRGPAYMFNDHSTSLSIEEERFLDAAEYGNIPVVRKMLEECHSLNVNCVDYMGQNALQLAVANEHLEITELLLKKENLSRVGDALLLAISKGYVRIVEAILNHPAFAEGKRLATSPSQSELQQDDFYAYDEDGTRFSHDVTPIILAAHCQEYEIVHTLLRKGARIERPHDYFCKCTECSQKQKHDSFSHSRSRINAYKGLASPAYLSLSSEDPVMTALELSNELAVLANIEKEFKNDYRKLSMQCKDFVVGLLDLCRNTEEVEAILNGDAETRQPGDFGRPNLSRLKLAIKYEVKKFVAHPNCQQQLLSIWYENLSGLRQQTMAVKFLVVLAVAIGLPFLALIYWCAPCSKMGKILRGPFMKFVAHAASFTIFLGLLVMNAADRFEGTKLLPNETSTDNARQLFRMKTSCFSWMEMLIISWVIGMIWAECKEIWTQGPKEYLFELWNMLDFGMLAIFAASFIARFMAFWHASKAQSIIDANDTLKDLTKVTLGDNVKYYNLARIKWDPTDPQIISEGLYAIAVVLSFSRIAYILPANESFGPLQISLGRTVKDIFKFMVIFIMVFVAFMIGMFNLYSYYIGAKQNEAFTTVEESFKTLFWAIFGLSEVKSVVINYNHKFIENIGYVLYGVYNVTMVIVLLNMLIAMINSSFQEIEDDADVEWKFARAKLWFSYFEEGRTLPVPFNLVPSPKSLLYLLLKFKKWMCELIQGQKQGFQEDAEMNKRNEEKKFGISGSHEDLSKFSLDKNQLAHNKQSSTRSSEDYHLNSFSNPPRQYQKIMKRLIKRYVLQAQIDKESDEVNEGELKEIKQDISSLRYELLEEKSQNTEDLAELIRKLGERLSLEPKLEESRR

[10] = target: Short transient receptor potential channel 6 (Mus musculus) (UniProt Q61143); experiment: activation of mouse TRPC6 channel, confirmation, selectivity assay for TRPC4 activator project, cell-based, HEK293, membrane potential dye, duplicate (AID 434950;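 active = membrane potential signal rise above negative control mean plus 3 SD in both duplicates, also active in the earlier TRPC4 screen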;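 for activation: 0% = buffer only wells and 100% = acetylcholine maximal-effect wells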); conditions: HEK293 TRPC6, membrane potential fluorescence, at 10 µM; hits give high values
[11] = target: Short transient receptor potential channel 6 (Mus musculus) (UniProt Q61143); experiment: TRPC6 potentiation by TRPC4 potentiator hits, confirmation, selectivity assay for TRPC4 potentiator project, HEK293 cells, membrane potential dye, duplicate (AID 434952); conditions: HEK293 TRPC6, membrane potential dye fluorescence, at 10 µM, maximal acetylcholine added after compound; hits give high values
[12] = target: Short transient receptor potential channel 4 (Mus musculus) (UniProt Q9QUQ5); experiment: calcium flux activators in TRPC4/5HT1a cells, counter-screen for TRPC4 activator project, cell-based, second counter screen, HEK293 TRPC4/5HT1a, Fluo-4 (AID 434977;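 active = calcium signal rise above buffer-control mean plus 5 SD in both duplicates, and also a hit in the primary screen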;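 for activation: plate controls were assay buffer for no effect and maximal serotonin response for full effect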); conditions: Fluo-4 calcium flux, at 10 µM; hits give high values
[13] = calcium flux inhibitors in TRPC4/5HT1a cells, confirmation, counter-screen for TRPC4 inhibitor project, cell-based, second counter screen, HEK293 TRPC4/5HT1a, Fluo-4 (AID 434978;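 active = primary screen active whose calcium signal fell more than 3 SD beyond the full-serotonin control mean in both duplicate plates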;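 note: serotonin given first at submaximal then at maximal dose after compound preincubation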); conditions: Fluo-4 calcium flux, at 10 µM, serotonin added to trigger calcium flux; hits give high values
[14] = tested on: TRPC4 (mouse), co-expressed with 5HT1a in HEK293; experiment: calcium flux potentiators in TRPC4/5HT1a cells, confirmation, counter-screen for TRPC4 potentiator project, cell-based, second counter screen, HEK293 TRPC4/5HT1a, Fluo-4 (AID 434979;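 active = signal rise over 3 SD above mean of control wells given weak agonist, in both repeats and first screen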); conditions: Fluo-4 calcium flux, at 10 µM, serotonin added at its EC20 dose; hits give high values
[15] = calcium flux activation in mu-opioid HEK293 cells, confirmation, counter-screen for TRPC4 activator project, cell-based, HEK293 mu-opioid receptor line (AID 449723;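 active = hit in primary screen, with calcium signal over 5 SD above buffer well mean in both duplicates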;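 note: counter screen cells carry the mu-opioid receptor alone and lack TRPC4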); conditions: Fluo-4 calcium fluorescence, at 10 µM; hits give high values
[16] = calcium flux enhancement in mu-opioid HEK293 cells, confirmation, counter-screen for TRPC4 allosteric potentiator project, cell-based, HEK293 mu-opioid receptor line (AID 449724;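 active = calcium signal rise more than 3 SD above the low-dose agonist control mean, in both duplicate plates and the primary screen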); conditions: Fluo-4 calcium flux, at 10 µM, compound added before EC20 DAMGO stimulus; hits give high values

Measured: activation

NCCNC(=O)c1c(NC(=O)c2ccccc2)sc2c1CCCC2
active: [1] 165%
inactive: all other assays above

CC[C@@H](C)[C@H](CNC)NC[C@@H](Cc1cccc2ccccc12)NCCc1cccc(C(F)(F)F)c1
active: [1] 127% | [10] 29% | [12] 111% | [15] 25.7%
inactive: all other assays above

CCN1CCN(c2c(Cl)cccc2NC(=O)c2ccc([N+](=O)[O-])cc2)CC1
active: [1] 80% | [12] 7.83%
inactive: all other assays above

CC1CC(C)CN(CCCNC(=O)Cn2cccc2C(=O)c2ccccc2)C1 (stereo not given)
active: [1] 162% | [2] 98% | [10] 50.5% | [12] 62.1%
inactive: all other assays above

CNCC(=O)N1CCN(c2ncc(C(F)(F)F)cc2Cl)CC1
active: [1] 155% | [2] 128% | [12] 79.5%
inactive: all other assays above

CCOC(=O)C1(Cc2ccccc2)CCN(Cc2cn[nH]c2-c2ccccc2)CC1
active: [1] 192% | [10] 76%
inactive: all other assays above

Cc1ccc(-n2cc(CNC(C)c3cnn(C)c3C)c(-c3ccc(F)cc3)n2)cc1 (stereo not given)
active: [1] 195% | [2] 86% | [10] 30.5%
inactive: all other assays above

Cc1cc(N2CCN(C)CC2)ccc1NC(=O)c1ccc(-c2ccc(Cl)cc2)o1
inactive: all assays above

Cc1sc2ncnc(NCC(c3ccco3)N3CCCC3)c2c1C (stereo not given)
active: [1] 143% | [2] 178% | [12] 78.8%
inactive: all other assays above

CN(C)c1ccc(/C=C/C(=O)c2c(O)c3ccccc3oc2=O)cc1
active: [1] 221% | [10] 934% | [12] 113% | [15] 121%
inactive: all other assays above

COc1ccc(C(CNc2nc(-c3cccnc3)nc3ccccc23)N(C)C)cc1 (stereo not given)
active: [1] 235% | [2] 84% | [12] 18%
inactive: all other assays above

O=C(Nc1ccc(Cl)cc1)N1CCC(c2nc(-c3cccs3)no2)CC1
active: [1] 158% | [12] 46.6%
inactive: all other assays above

COc1ccc(-c2nc(CSCC(=O)NC3CCN(Cc4ccccc4)CC3)c(C)o2)cc1OC
active: [1] 107% | [10] 99.5% | [12] 23.1%
inactive: all other assays above

CC(=O)OCC[N+](C)(C)C
active: [1] 128% and 146% | [2] 81% and 93% | [10] 91.5% and 116% | [12] 110% and 105% | [15] 101% and 102%
inactive: all other assays above

Cc1onc(-c2ccccc2Cl)c1C(=O)N1CCN(C/C=C/c2ccccc2)CC1
active: [1] 190% | [10] 38.5%
inactive: all other assays above

Reference: PubChem BioAssay
